Source: PubChem (NMMLSC)
Autofluor counter – compound fluorescence in toxin protease inhibitor counterscreen; compound autofluorescence counterscreen, microsphere flow cytometry; hits give high values; fluorescence intensity (concentration not given with the values); 360,000 tested, 3.1% active; AID 624483; in the data active = fluorescence intensity above about 16000; inconclusive = no clear call, values can overlap the other calls
BoNT-A LC inh2 – BoNT A light chain protease inhibition. multiplex microsphere protease substrate cleavage, flow cytometry. inhibition, % at 10 µM. 360,000 tested, 0.17% active; note: plate controls were buffer without enzyme for full effect and enzyme alone for no effect
Anthrax LF inh2 – anthrax lethal factor protease inhibition; multiplex microsphere protease cleavage assay, LF; inhibition, % at 10 µM; 360,000 tested, 0.12% active; note: plate controls were buffer without enzyme for full effect and enzyme alone for no effect
Target sequence (P15917 whole entry, looked up): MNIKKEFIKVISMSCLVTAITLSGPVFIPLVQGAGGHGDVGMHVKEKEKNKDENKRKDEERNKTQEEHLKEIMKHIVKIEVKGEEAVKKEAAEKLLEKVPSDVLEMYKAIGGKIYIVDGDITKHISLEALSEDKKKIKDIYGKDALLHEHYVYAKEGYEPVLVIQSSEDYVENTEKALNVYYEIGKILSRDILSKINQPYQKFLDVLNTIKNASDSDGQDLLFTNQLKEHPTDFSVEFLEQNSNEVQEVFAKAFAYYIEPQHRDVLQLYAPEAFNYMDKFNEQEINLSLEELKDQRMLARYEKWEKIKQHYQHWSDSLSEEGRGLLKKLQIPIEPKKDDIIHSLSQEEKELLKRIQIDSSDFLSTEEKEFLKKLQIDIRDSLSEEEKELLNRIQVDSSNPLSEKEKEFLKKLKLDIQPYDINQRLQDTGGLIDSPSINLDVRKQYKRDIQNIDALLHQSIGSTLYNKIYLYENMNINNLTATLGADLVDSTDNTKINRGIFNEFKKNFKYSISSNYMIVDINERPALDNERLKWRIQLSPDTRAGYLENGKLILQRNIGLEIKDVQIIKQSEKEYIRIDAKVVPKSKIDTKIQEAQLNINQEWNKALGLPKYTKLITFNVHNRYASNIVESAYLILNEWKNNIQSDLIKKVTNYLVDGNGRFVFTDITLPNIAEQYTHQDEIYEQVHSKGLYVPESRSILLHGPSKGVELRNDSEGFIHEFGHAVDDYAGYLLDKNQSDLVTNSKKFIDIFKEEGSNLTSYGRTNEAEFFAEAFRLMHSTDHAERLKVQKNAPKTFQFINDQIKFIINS
BoNT-F LC inh – BoNT F light chain protease inhibition; Multiplex microsphere protease cleavage assay, flow cytometry; inhibition, % at 10 µM; 360,000 tested, 0.22% active; AID 588497; in the data active = inhibition above about 35%, passing the limit was not always enough; inconclusive = no clear call, values can overlap the other calls; note: plate controls were buffer without enzyme for full effect and enzyme alone for no effect
Active calls of the source: *; ? = inconclusive. In the library only some 3.5% were active in any assay of this set; here they are far more common. Cut-off read from the data, not from the text of the source, unless noted: active = inhibition above about 30%; inconclusive = no clear call, values can overlap the other calls; inactive = below that.

SMILES	Autofluor counter	BoNT-A LC inh2	Anthrax LF inh2	BoNT-F LC inh
COc1ccc(Cl)cc1NC(=O)N1CCN(C2CCCCC2)CC1	20816*	?	-2	-3
Cc1ccccc1OCc1nnc(SCC(=O)NCc2ccccc2)n1C	3884	0	3	1
CC1CCN(S(=O)(=O)c2ccc(NC(=O)CSc3nnnn3C)cc2)CC1	23542*	-1	2	-1
CC1=NC(=O)C(N=Nc2cccc(O)c2)N1c1ccccc1 (centres undefined)	16879*	-4	-9	-6
CCOC(=O)[C@]12CCCC=C1N(Cc1ccc3c(c1)OCO3)C(=O)[C@H](CC(=O)NCc1cccc(C(F)(F)F)c1)C2	5685	0	4	-4
COc1cc(C(=O)NCCC(=O)NC(C)C)cc(OC)c1OC	4420	-1	0	-2
c1ccc(SCc2nc3ccccc3[nH]2)cc1	24904*	-7	1	-10
C[n+]1cccc(NC(=O)c2ccccc2)c1	5516	0	5	2
O=C(OCC1CCC=CO1)C1CCC=CO1 (centres undefined)	3045	0	-3	-18
Cn1cc(CNC(=O)C23CC4CC(CC(C4)C2)C3)cn1	3911	3	8	36*
CCCCn1c(O)c(C(C)=NCCCN(C)C)c(=O)[nH]c1=O	14900	4	-2	5
COc1ccc2nc(NC(=O)c3cc(C)oc3C)sc2c1	?	-1	-9	-7
COc1ccc(OC)c(C(C)NC(C)=O)c1 (centres undefined)	18227*	-4	-3	-5
O=C(O)c1ccc(CN2C[C@@H](CO)O[C@@H](n3cnc4c(NCc5ccc(F)cc5)ncnc43)C2)cc1	3495	0	-5	-2
Cc1cccc(CN2CCc3c([nH]c4ccccc34)C2)c1	4883	2	-6	-2
COCCNC(=O)Nc1ccc2nc(-c3cccs3)c(-c3cccs3)nc2c1	4576	132*	57*	42*
COc1ccc(C(=O)CSc2nc3ccccc3n2CC(=O)NC(C)(C)C)cc1	2924	1	1	-3
CC(=O)c1cccc(NC(=O)CN(c2ccccc2F)S(C)(=O)=O)c1	22974*	1	0	2
FC(F)(F)c1ccccc1CN1CCN(Cc2ccccc2)CC1	5772	0	-8	-7
CC1CCN(C(=O)CSc2nc3ccccc3c(=O)n2Cc2ccc3c(c2)OCO3)CC1	15459	2	-2	2
C[N+](C)(C)CCNC(=O)c1ccccc1	5813	0	2	-6
O=C(CCSCCc1ccccn1)Nc1ccc(Cl)cn1	20129*	?	4	1
CCOC(=O)c1cc(NC(=O)N(C(C)C)C(C)C)c(C)nc1C	16634*	-1	-2	-5
CCCn1c(CN(Cc2ccccc2)Cc2ccccc2)nc2c1c(=O)n(C)c(=O)n2C	5821	0	-3	-1
O=C(NNC(=O)c1ccncc1)Nc1ccc(N=Nc2ccccc2)cc1	3825	0	-1	-14
SMILES	Autofluor counter	BoNT-A LC inh2	Anthrax LF inh2	BoNT-F LC inh
COC(=O)c1sc(NC(=O)COc2ccc(C)cc2)nc1C	20397*	1	1	4
CCOc1ccccc1-c1cncc(NC)n1	3897	-1	4	-5
O=C(O)CCCc1nc(-c2ccccc2)no1	16634*	0	-3	-2
Cc1cc(C)cc(NC(=O)CSc2nnc(-c3ccccc3Br)o2)c1	21943*	1	-2	1
CC(C)(C)NC(=O)COc1ccc(CNn2nnnc2N)cc1	3463	0	2	2
CCOC(=O)[C@]12CCCC=C1N(Cc1ccco1)C(=O)[C@H](CC(=O)NCC13CC4CC(CC(C4)C1)C3)C2	6681	-2	3	-5
O=c1[nH]cc(S(=O)(=O)N2CCN(c3ccc(F)cc3)CC2)c(=O)[nH]1	3393	0	-8	0
O=C(CNC(=O)c1ccccc1F)OC(C(=O)Nc1cc(C(F)(F)F)ccc1Cl)c1ccccc1 (centres undefined)	22099*	2	0	4
Cc1ccccc1NC(=O)Cn1nnc(-c2ccc(N3CCOCC3)cc2)n1	22327*	?	-6	-4
O=C(c1ccccc1C(F)(F)F)N1CCN(S(=O)(=O)c2ccccc2)CC1	19835*	1	2	1
O=[N+]([O-])c1ccc(Cl)c(C[n+]2cccc3ccccc32)c1	7598	-7	-12	49*
CCc1cc(Br)ccc1NC(=S)NCCc1ccccc1	5573	2	-3	6
CCOc1cc(-c2nc(-c3ccc(C)nc3OC)no2)cc(OCC)c1OCC	5845	0	-7	-3
CCNC(=O)C1(C)CCN(C(=O)c2cccc(C#N)c2)C1 (centres undefined)	3128	0	7	-7
CCN(CC)C(=O)CSc1nnc(-c2cc3ccccc3cc2O)n1CC	23212*	-3	-4	-7
COC(=O)c1ccccc1NC(=O)c1ccco1	2121	0	0	4
COc1cccc(OC)c1NC(=O)Cn1nc(-c2ccc3c(c2)OCCO3)ccc1=O	5433	-1	-6	-2
NS(=O)(=O)c1ccc(NC(=O)CSc2ccc3ccccc3n2)cc1	16858*	-1	-1	-2
CCOC(=O)c1ccccc1NC(=O)c1cc2sccc2n1C	22752*	2	-1	2
COc1ccccc1Cc1c(-c2ccc(Cl)cc2)nc2ccc(Br)cn12	14201	12	18	8
COc1ccccc1N1CCN(C(=O)Nc2cccc(Cl)c2)CC1	17904*	?	-4	-13
CCOC(=O)c1cnn(CCOC(=O)c2cccs2)c1NC(=O)c1cccs1	22411*	1	0	3
CC(C)(C)c1ccc(C(=O)Nc2ccc(CN3CCS(=O)(=O)CC3)cc2)cc1	?	-5	-10	?
Cc1nnc2n1N=CC=C(C(C)(C)C)S2	23527*	-2	-13	-3
O=C(NC(=S)Nc1ccc(N2CCCCC2)cc1)c1ccco1	20910*	3	-14	2
SMILES	Autofluor counter	BoNT-A LC inh2	Anthrax LF inh2	BoNT-F LC inh
CC1=C(C(=O)N2CCCCCC2)CC(CC(=O)NCCc2ccccn2)C(=O)N1Cc1ccc(C(C)(C)C)cc1 (centres undefined)	5677	0	-8	1
COc1cc2c(cc1OC)CN(CC(=O)Nc1ccc3c(c1)OC(F)(F)O3)CC2	24021*	?	-2	-8
CCOC(=O)c1[nH]c(C)c(C(=O)N2CCN(c3ccc(F)cc3)CC2)c1C	21567*	4	-2	2
COCCNC(=O)c1c[nH]c2ccc(S(=O)(=O)N3CCOCC3)cc2c1=O	5515	1	-3	1
CCOC(=O)C1=C(CC)OC(N)=C(C#N)C1c1cc(OC)ccc1OC (centres undefined)	21578*	?	0	-8
COCCNC(=O)C(C)Oc1ccccc1 (centres undefined)	2577	1	-2	-6
